Each structure is given as a SMILES string. Out of some 300,000 compounds screened, about 3,600 (1.2%) were called active. The full list was thinned out, with actives kept by preference. Unmarked numbers belong to inactive results. Rule as the data show it: active = activation above about 30% (passing the limit was not always enough); inconclusive = no clear call, values can overlap the other calls.

The nature of the assay: activation of beta-catenin signaling reporter – cell-based, plate reader, single point, primary screen (AID 743398).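 Also: 0% = neutral control wells and 100% = positive control wells.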 Conditions: Wnt/beta-catenin reporter cell assay, activator, at 9.35 µM, hits give high values.
Take `OC[C@@H]1CN(Cc2ccc(-c3ccccc3)cc2)C[C@H](n2cnc3c(NC4CCCC4)ncnc32)O1`: the activation was -4.89%.
Turning to `CCc1nc2c(OCc3ccc(C(F)(F)F)cc3)cccn2c1N(C)C(=O)CC(C)C`, the activation was -1.72%.
Take `COc1cccc(-c2nc3nc(C)cc(C)n3c2NC2CCCCC2)c1`: the activation is 5.8%.
`CC(NC(=O)CSc1nc2c(cc1C#N)CN(C)CC2)c1ccccc1` (stereo not drawn): the activation was -0.152%.
As for `CCOC(=O)C1=CC[C@@H](c2ccncc2)N(S(=O)(=O)c2ccc(C)cc2)C1`, the figure is -0.651%; as for `CCCn1c(N)c(C(=O)CSc2nnc3n2CCCCC3)c(=O)[nH]c1=O`, 44.1% (active); as for `COc1ccc(-c2cnc3c(c2)C(=O)N([C@H](C)CO)C[C@@H](C)[C@H](CN(C)Cc2ccccc2)O3)cc1`, -0.613%.
In the case of `O=C(NCCC1=CCCCC1)c1ccc(-n2cncn2)cc1`, the activation was 36.7% (active).
As for `CC(C)(C)S(=O)N1Cc2cc(C(=O)NCCCN3CCOCC3)nc(-c3cccc(-c4cc5ccccc5o4)c3)c2[C@H]1CCO` (stereo partly drawn), the figure is -3.72%.
With `CCOC(=O)c1sc(NC(=O)COc2ncnc3ccccc23)c(C(=O)OCC)c1C` the figure was -6.66%; with `CCCCc1c(-c2ccc(Br)cc2)ncn1CCc1ccccc1OC`, -12.1%; with `O=C(c1ccc(N2CCOCC2)c([N+](=O)[O-])c1)N1CCN(S(=O)(=O)c2cccs2)CC1`, 42% (active).
As for `O=S(=O)(Nc1ccc2cn[nH]c2c1)c1ccccc1`, the figure is -1.72%; as for `c1ccc2c(c1)nnn2-c1ccncc1`, -1.47%.
As for `CCCCCCCCN1C(=O)[C@@H](CC(=O)NCc2ccccc2)C[C@@]2(C(=O)OC)C1=C[C@H](C(C)(C)C)O[C@@H]2C`, the activation was -15%.
As to `O=C(Nc1ccc(O)cc1)c1ccc(NC(=O)c2ccco2)cc1`, the activation was 9.09%.
With `Cc1ccc(S(=O)(=O)N2CCN(C(=O)COC(=O)c3c(C)cc(C)cc3C)CC2)c(C)c1` the figure was -2.2%.
As for `COc1ccc(-c2cc3c(c4c2ccn4C)C2CCC3C2)cn1` (stereo not drawn), the activation is -0.553%.
With `CC(C)(C)C(c1nc2ccccc2[nH]1)n1c(Cc2csc3ccccc23)nc2ccccc21` (stereo not drawn) the figure was 15.7%.
As for `O=C(CSc1ccc([N+](=O)[O-])cn1)Nc1ccc(N2CCOCC2)cc1`, the figure is 34.8% (active).
With `C#CCN(C[C@@H]1[C@@H](OC(=O)NC2CC2)[C@@H](OC(=O)NC2CC2)Cn2c(=O)ccc(=O)n21)S(=O)(=O)c1ccc(C)cc1`, the activation was -2.83%.
Regarding `Cc1cc(C)cc(NC(=O)CSc2ccccc2)c1`, the activation is -7.62%.
On to `COCCNC(=S)N(C)[C@H]1C[C@H]2c3[nH]c4ccccc4c3CCN2C[C@H]1[C@H](C)O`, for which the activation is -0.111%.
`CN(Cc1ccccc1)C(=O)CCC1CCN(C(=O)c2ccco2)CC1`: the activation is -3.66%.
Turning to `Cc1ccc(C(=O)Nc2ccn(C)n2)cc1`, the activation is 55.8% (active).
Regarding `CCc1nc2c(OCc3ccc(Cl)cc3Cl)cccn2c1N(C)C(=O)C(C)C`, the activation is -1.94%.
For the compound `CCn1c(C)cc(=O)cc1-c1ccc(Cl)cc1`, the activation was 2.88%.
As for `COc1ccc(-c2[nH]ncc2CN(C)Cc2cccnc2)c(F)c1`, the activation is 8.31%.
With `CC1(Oc2cccc(F)c2)CCN(Cc2ccccc2OC(F)F)C1` (stereo not drawn), the activation is 0.111%.
Regarding `COc1cccc(-c2cc(NC(C)=O)c3ncc(-c4cccc(C(C)=O)c4)n3c2)c1`, the activation was -1.27%.
`O=C(NC1CCCC1)c1cc(-c2ccccc2)on1`: the activation is 46.9% (active).
For `Cc1ccc(C(=O)CSc2nnc(Cn3nnc4ccccc43)n2C)cc1`, the activation is -0.352%.
For `O=C(Nc1ccncc1)c1cc2ccccc2o1`, the activation is -4.19%.
As for `Cc1cc(C(=O)COc2ccc(Br)cc2F)c(C)n1C1CC1`, the figure is 35.3% (active).
With `COC(=O)c1ccc(CSc2nncn2N)cc1`, the activation is -7.5%.
`Cc1ccc(C(=O)NNc2ncnc3ccccc23)cc1`: the activation is 42.9% (active).
`CN1CCCc2nc(-c3ccccc3)ccc21`: the activation is 28.7%.
Take `Cc1ccc(S(=O)(=O)N2[C@@H](Cc3ccccc3)CO[C@H]2CC(=O)OCc2ccccc2)cc1`: the activation is -1.94%.
On to `COc1ccc(N2c3ccccc3CN(Cc3ccccc3)[C@@H](C)[C@H]2Cc2ccc(-c3ccccc3)cc2)cc1`, for which the activation is -4.27%.
As to `COC(=O)[C@]12CCCCC=C1N(Cc1cccc3ccccc13)C(=O)[C@H](CC(=O)N1CCOCC1)C2`, the activation was 2.09%.
In the case of `COC(=O)c1ccc(CN2C(=O)[C@]3(OCCC=C[C@H]3C)c3c(Br)cccc32)cc1`, the activation is -10.3%.
As to `CC1CCCN(c2cccc3c2S(=O)(=O)N(Cc2ccc(F)cc2)[C@@H](C)[C@H](c2ccccc2)O3)C1` (stereo partly drawn), the activation is -2.02%.
As for `COc1ccc(CN2CCC(C)(Oc3cccc(F)c3)C2)c2ccccc12` (stereo not drawn), the figure is -4.58%.
For `Brc1ccc(COCCc2cn(Cc3ccccc3)c3ccccc23)cc1`, the activation is 11.3%.
As for `Cc1ccc(NC(=O)Nc2ccccc2)c(Br)c1`, the figure is 50.8% (active).
Regarding `C=CCc1cccc2cc(C(=O)NC3CCCC3)c(=O)oc12`, the activation is -0.536%.
As for `CCCc1nc2c3ccccc3ccn2c1Cc1ccccc1C(F)(F)F`, the activation was -0.94%.
For the compound `Cc1cccc(CNC(=O)c2sc(=O)n(Cc3ccccc3C)c2C)c1`, the activation was -2.16%.
Consider `O=Cc1ccc(Oc2cccc(C(F)(F)F)c2)nc1`, for which the activation was 0.99%.
For the compound `COc1cc(NC(=O)C2=C(C)OCCS2)c(Cl)cc1C(=O)NCCCN1CCCC(C)C1` (stereo not drawn), the activation is 2.04%.
For the compound `COc1ccccc1N=Cc1c(O)c2ccccc2oc1=O`, the activation is 59% (active).
On to `CCCCOCCCNC(=O)C[C@@H]1C[C@@]2(C(=O)OCC)CCCC=C2N(CCC2=CCCCC2)C1=O`, for which the activation was -4.42%.
In the case of `COc1cccc(NC(=O)Nc2ccc(F)cc2)c1`, the activation was 4.29%.
As for `Cn1c(CCN2CCN(c3ccccn3)CC2)nc2cc(NS(=O)(=O)c3ccc(F)cc3)ccc21`, the activation was -2.6%.
On to `COc1ccc(C2=NN(C(=O)c3ccccc3C(=O)O)C(c3ccccc3O)C2)cc1` (stereo not drawn), for which the activation was 42.7% (active).
As to `Brc1ccc(-c2noc(-c3ccccc3)n2)o1`, the activation was 43.9% (active).
For `COCc1cc(N2CCN(C(=O)OC(C)(C)C)C[C@@H]2C)ccc1N1CCN(Cc2ccccc2)[C@H](C)C1`, the activation was -6.08%.
On to `Cc1cccc(N2O[C@H]3C=CC2CCCC3)n1`, for which the activation is -7.04%.

The values above are taken from PubChem BioAssay AID743398 (Broad Institute, 2014).
